# Source: PubChem BioAssay
# Rows were chosen to be rich in hits. Some 14% of all compounds tested hit in one or more screens of this group.
# AID923: qHTS Assay for Allosteric/Competitive Inhibitors of Caspase-1: Spectroscopic Profiling in AFC Spectral Region | compound fluorescence, AFC spectral region (405/520 nm) | Potency, µM (doses to about 57.5 µM), inactives show top-dose fluorescence increase, usual class: activators | 75,000 compounds, 1.1% hits | AID 923, 2007; note: potency is the fitted concentration of half-maximal effect; 0% is about no effect
#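 Titrations up to 57 uM read every 20 sec for 3 min (405/520 nm) with 50 nM caspase 1 and 5 uM Ac-WEHD-AFC, pH 7.5 HEPES buffer. Fluorescence-vs-time intercept gave baseline, scaled against on-plate AFC standard.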
# HSD17B inh: inhibitors of human HSD17B10 dehydrogenase; recombinant HSD17B10, NADH fluorescence kinetic; Potency, µM (top dose mostly 57.1 µM), for the others: at the highest dose activity change, negative = inhibition, hits mostly inhibitors; 75,000 compounds, 7.6% hits;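 note: the protocol describes HADH2 (HSD17B10) and not the HSD17B4 of the title; potency is the fitted concentration of half-maximal effect; % is set by controls: 0 for no effect and ±100 for the full control effect; nearly all actives have a fitted effect of over 70% in size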
#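 Enzyme plus compound, 15 min room temperature; substrate mix added (NAD+ 1 mM, beta-hydroxybutyryl-CoA 90 uM final); plates read kinetically for NADH fluorescence. HADH2 was His-tagged, E. coli-derived, 20 nM.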
# HADH2 inhib: inhibitors of human HADH2 dehydrogenase; recombinant HADH2, NADH fluorescence, beta-hydroxybutyryl-CoA; Potency, µM (doses to about 57.1 µM), inactives show at the highest dose activity change, negative = inhibition, most hits filed as inhibitors; 73,000 compounds, 3.4% hits; AID 886; note: potency is the fitted concentration of half-maximal effect; % is set by controls: 0 for no effect and ±100 for the full control effect; nearly all actives have a fitted effect of over 60% in size
# Target sequence (Q99714 whole entry, looked up, one chain of several): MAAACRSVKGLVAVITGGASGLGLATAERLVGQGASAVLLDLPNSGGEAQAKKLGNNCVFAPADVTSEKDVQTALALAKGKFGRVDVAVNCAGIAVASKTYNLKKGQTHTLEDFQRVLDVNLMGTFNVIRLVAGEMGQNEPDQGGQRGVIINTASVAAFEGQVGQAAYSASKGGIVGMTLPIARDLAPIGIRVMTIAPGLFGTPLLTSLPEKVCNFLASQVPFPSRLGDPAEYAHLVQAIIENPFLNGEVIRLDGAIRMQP
#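 His-tagged recombinant enzyme from E. coli, 20 nM, preincubated 15 min RT with compound; reaction started with 1 mM NAD+ and 90 uM beta-hydroxybutyryl-CoA in 100 mM Tris-HCl pH 9.0. NADH fluorescence (ex 360/em 450) read over 4 min; last-minus-first difference.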
# A350 fluor: compounds fluorescent in Alexa 350 spectral region | Compound autofluorescence, 340/450 nm, Alexa 350 dye-equivalents; active compounds read high | max dye-equivalent concentration, M | 59,000 compounds, 11% hits | AID 590; in the data active = max dye-equivalent concentration above about 10 nM; inconclusive = mostly about 1.1 nM to 9.6 nM
# CRE Fsk mod: modulators of forskolin-stimulated CRE signaling in CHO cells. CHO CRE-bla reporter (cAMP response element driving beta-lactamase), forskolin EC10, beta-lactamase ratio. Potency, µM (titrated, usually from 38.2 µM), for inactives: at the highest dose activity change, negative = inhibition, most hits filed as activators. 71,000 compounds, 2.5% hits; active = well fitted activation curve with a large enough effect in the signal ratio, with a control signal flat, not every such curve was filed as active; inconclusive = small, poorly fitted or top-dose-only effect, or effect the other way, or a change in a side signal; the % refers to the signal ratio; note: potency is the fitted concentration of half-maximal effect; % of control where 0% means no effect
#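 The 460nm/530nm emission ratio after CCF4 loading defined %Activity, from which AC50 values were obtained. CRE-bla CHO cells received compound dilution series together with an EC10 level of NKH 477 for 3 hours at 37 degrees Celsius.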
# 4MU fluor: 4-MU region autofluorescence; compound autofluorescence, 340/450 nm, 4-MU equivalents; active compounds read high; max dye-equivalent concentration, M; 59,000 compounds, 11% hits; AID 589; in the data active = max dye-equivalent concentration above about 10 nM; inconclusive = mostly about 1.1 nM to 9.6 nM
#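 Compounds in 100 mM Tris, pH 8.0, incubated 15 min at room temperature, then fluorescence read at 340 nm excitation/450 nm emission. Signal converted to 4-MU dye-equivalent concentration using an on-plate six-point 4-MU standard curve.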
# CHO via 24h: cytotoxicity in CRE-bla CHO cells at 24 h; activity, negative = viability loss, % at 46.1 µM; CRE-bla CHO viability, ATP luminescence, 24 h; 120 tested, under 10 active; AID 905; shares compounds with CRE Fsk mod
# CHO via 40h: CHO cell toxicity at 40 h by ATP luminescence. shares compounds with CRE Fsk mod. CRE-bla CHO viability, ATP luminescence, 40 h. Potency, µM, inactives show max response, hits mostly inhibitors. 120 tested, under 10 active. AID 906
# CRE-luc potent: boosts CRE luciferase signal in HEK293 cells; 120 compounds, 80% hits; shares compounds with CRE Fsk mod; Potency, µM (doses to about 38.3 µM), inactives show at the highest dose activity, positive = activation, actives largely listed as activators; HEK293 CRE-luc2P, NKH477 EC10 potentiation, luminescence, 4 h
# * hit, by the source's call; i = inactive; ? = inconclusive; . = no result shown; [ ] = remark or other dose. Unless noted, calls come from the whole dose curve; as a rule, active = well fitted curve in the direction sought with a large enough effect; inconclusive = small, poorly fitted or top-dose-only effect, or another doubt; inactive = no such curve, though single readings can be large; an effect the other way counts as inactive or inconclusive.
SMILES,AID923,HSD17B inh,HADH2 inhib,A350 fluor,CRE Fsk mod,4MU fluor,CHO via 24h,CHO via 40h,CRE-luc potent
Nc1nc(CSc2n[nH]c(-c3ccccc3)n2)nc(Nc2ccccc2)n1,-1.7%,-13.8%,-5.2%,?,2µM*,i,-10.4,?,5.01µM*
O=C(CSc1nnc(-c2cc3ccccc3cc2O)n1Cc1ccco1)c1ccc(F)cc1,-0.8%,-29.2%,-2.1%,i,?,i,.,.,.
Cc1nn(-c2ccccc2)c2sc(C(=O)N(CC(=O)NC(C)(C)C)Cc3ccco3)cc12,1.6%,-29.1%,-6.9%,i,18.4%,i,?,?,12.6µM*
COc1cccc(C2/C(=C(\O)c3ccc4c(c3)OCCO4)C(=O)C(=O)N2CCN(C)C)c1 (stereo not drawn),.,.,.,i,.,i,.,.,.
Cn1c(C(=O)NCCCN2CCCC2=O)cc2c(=O)n(C)c3ccccc3c21,0.0%,?,-23.7%,.,3.98µM*,.,-8.3,-21.0%,12.6µM*
CC(=O)N1CCN(c2ccc(Nc3nc(C)nc4c3oc3ccccc34)cc2)CC1,-0.8%,?,-6.6%,i,1µM*,i,-10.3,?,?
O=C(NCCc1ccccc1)C1CCN(S(=O)(=O)c2cccc3nsnc23)CC1,-0.9%,1.3%,7.8%,i,1.9%,i,.,.,.
COc1ccc(/C(O)=C(\C#N)c2nc3ccccc3n2C)cc1OC,1.0%,-11.4%,1.8%,?,5.01µM*,1.36e-08M*,-9.0,-18.7%,4.47µM*
O=C(Nc1ccccc1O)c1cc(S(=O)(=O)N2CCOCC2)ccc1Cl,2.5%,1.9%,-7.0%,i,1.2%,i,4.7,-9.0%,15.8µM*
CC1(C)Cc2c(sc3nc(SCC#N)n(C4CCCCC4)c(=O)c23)CO1,.,.,.,i,.,i,-10.9,-19.5%,0.631µM*
CCCn1c(C(C)NC(C)=O)nc2ccccc21 (stereo not drawn),2.9%,6.4%,9.2%,.,1.1%,.,.,.,.
Cc1cc(Nc2ccc3ccccc3c2)n2ncnc2n1,.,.,.,?,.,i,-17.4,-25.6%,-24.4%
CCC(=O)N[C@@H]1Cc2ccccc2[C@@H](c2ccccc2)C1,-2.2%,1.7%,-0.7%,.,-23.5%,.,.,.,.
CC(C)N1CC23C=CC(O2)C(C(=O)OCc2ccccc2)C3C1=O (stereo not drawn),1.6%,8.0%,3.0%,.,-7.3%,.,.,.,.
CCN(C(=O)c1cn(C)c(=O)c2cc(OC)c(OC)cc12)c1cc(OC)ccc1OC,-0.6%,-3.1%,7.2%,i,29.3%,i,0.8,-8.4%,12.6µM*
CCOc1ccc(C2c3c(oc4ccccc4c3=O)C(=O)N2c2ccc(C)cn2)cc1OC (stereo not drawn),1.0%,0.2%,-4.9%,.,2µM*,.,-8.9,-27.0%,10µM*
CCCCCCC1=Cc2cc(OC)c(OC)cc2C(C(C(C)=O)C(=O)OC)O1 (stereo not drawn),-0.3%[11.5 µM],2.2%[11.4 µM],0.5%[11.4 µM],.,.,.,.,.,.
CCOC(=O)N1CCC(N2Cc3cccc(C(=O)N4CCN(C5CCCCC5)CC4)c3C2=O)CC1,1.1%,5.2%,4.3%,.,-6.0%,.,.,.,.
CC1(C)NC(=O)N(CC(O)CN2C(=O)CCC2=O)C1=O (stereo not drawn),-1.3%,0.4%,17.8%,i,0.4%,i,.,.,.
CCc1nc(SCC(=O)Nc2ccc3c(c2)OCCO3)c2oc3ccccc3c2n1,0.1%,-11.2%,17.4%,i,0.398µM*,i,?,31.6µM*,3.98µM*
COCCN1Cc2cccc(C(=O)Nc3ccc(S(=O)(=O)N4CCCCCC4)cc3)c2C1=O,1.4%,-1.5%,20.4%,?,4.1%,i,.,.,.
O=S(=O)(Cc1ccccc1Cl)Nc1ccccn1,-2.0%,?,2.6%,i,-9.6%,i,.,.,.
CCOC(=O)CC(N)c1ccc(OC)cc1 (stereo not drawn),0.6%,-2.4%,-1.0%,i,12.1%,i,.,.,.
O=C(c1ccc(NS(=O)(=O)c2cccc3cccnc23)cc1)N1CCOCC1,-1.5%,5.1%,-0.7%,i,?,i,.,.,.
Cc1nc(SCC(=O)Nc2ccccc2)c2oc3ccccc3c2n1,0.1%,11.9%,-4.9%,i,0.501µM*,i,-17.7,-18.3%,5.01µM*
SMILES,AID923,HSD17B inh,HADH2 inhib,A350 fluor,CRE Fsk mod,4MU fluor,CHO via 24h,CHO via 40h,CRE-luc potent
CN(c1cccc(NS(=O)(=O)c2cccs2)c1)S(C)(=O)=O,-1.5%,7.8%,2.8%,i,3.2%,i,.,.,.
O=C(NCC1CCCO1)c1cc2n(n1)C(C(F)(F)F)CC(c1ccc(Br)cc1)N2 (stereo not drawn),0.4%,-7.2%,-0.1%,i,0.9%,i,.,.,.
Cc1nc(SCC(=O)N2CCCc3ccccc32)c2oc3ccccc3c2n1,3.5%,6.1%,2.6%,1.2e-08M*,0.501µM*,?,-17.0,-26.6%,3.98µM*
CS(=O)(=O)N1CCC2(CCN(C(=O)Nc3cccc(C#N)c3)CC2)CC1,-2.6%,1.9%,4.6%,i,-7.3%,i,.,.,.
Cn1c2ccccc2c2cnn(CC(=O)O)c(=O)c21,5.5%,?,-29.9%,.,.,.,.,.,.
C[C@@H](C(=O)NCCc1c[nH]c2ccccc12)[C@@H]1C[C@@]1(C)[C@@H](NC(=O)OCc1ccccc1)c1ccccc1,1.1%,22.7%,15.3%,.,-6.3%,.,.,.,.
O=S(=O)(c1ccc2c(c1)OCCO2)N1CCC(O)(c2ccc(Cl)cc2)CC1,1.7%,22.2%,3.2%,i,1.4%,i,-2.2,-6.1%,?
CN(C)c1nc(N(C)C)nc(N(C)C)n1,1.5%,-0.8%,?,i,5.8%[17.1 µM],i,3.0,-2.6%,?
